Results: PubChem BioAssay (NCATS)
Records with an inconclusive call do not appear. Calls of active or inactive are those of the source. Unless noted, calls come from the whole dose curve; as a rule, active = well fitted curve in the direction sought with a large enough effect; inconclusive = small, poorly fitted or top-dose-only effect, or another doubt; inactive = no such curve, though single readings can be large; an effect the other way counts as inactive or inconclusive.

What was measured:
[1] = qHTS assay for measurement of the activity of small molecule inhibitors on Zika virus induced Caspase-3 activity in human iPSC derived neural progenitor cells (hNPCs) (AID 1224857); note: nearly all actives have a fitted effect of over 65% in size; note: potency is the fitted concentration of half-maximal effect
Summary of the method: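 Zika virus (2 FFU/cell) infection of human iPSC-derived NPCs, 6 h, following 1 h compound preincubation. Read-out: Caspase-Glo 3/7 luminescence.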

[2] = qHTS assay to identify small molecule inhibitors of chordoma cells - UCH-2 (AID 1259356); note: series mostly up to about 46 µM
[3] = biological target: Atrial natriuretic peptide receptor 2 (Homo sapiens) (UniProt P20594); assay: Natriuretic polypeptide receptor (hNpr2) antagonism - Pilot subtype selectivity assay (AID 1347050; calls by dose curve; note: potency is the fitted concentration of half-maximal effect)
Sequence of Atrial natriuretic peptide receptor 2 (Homo sapiens) (P20594 whole entry, looked up): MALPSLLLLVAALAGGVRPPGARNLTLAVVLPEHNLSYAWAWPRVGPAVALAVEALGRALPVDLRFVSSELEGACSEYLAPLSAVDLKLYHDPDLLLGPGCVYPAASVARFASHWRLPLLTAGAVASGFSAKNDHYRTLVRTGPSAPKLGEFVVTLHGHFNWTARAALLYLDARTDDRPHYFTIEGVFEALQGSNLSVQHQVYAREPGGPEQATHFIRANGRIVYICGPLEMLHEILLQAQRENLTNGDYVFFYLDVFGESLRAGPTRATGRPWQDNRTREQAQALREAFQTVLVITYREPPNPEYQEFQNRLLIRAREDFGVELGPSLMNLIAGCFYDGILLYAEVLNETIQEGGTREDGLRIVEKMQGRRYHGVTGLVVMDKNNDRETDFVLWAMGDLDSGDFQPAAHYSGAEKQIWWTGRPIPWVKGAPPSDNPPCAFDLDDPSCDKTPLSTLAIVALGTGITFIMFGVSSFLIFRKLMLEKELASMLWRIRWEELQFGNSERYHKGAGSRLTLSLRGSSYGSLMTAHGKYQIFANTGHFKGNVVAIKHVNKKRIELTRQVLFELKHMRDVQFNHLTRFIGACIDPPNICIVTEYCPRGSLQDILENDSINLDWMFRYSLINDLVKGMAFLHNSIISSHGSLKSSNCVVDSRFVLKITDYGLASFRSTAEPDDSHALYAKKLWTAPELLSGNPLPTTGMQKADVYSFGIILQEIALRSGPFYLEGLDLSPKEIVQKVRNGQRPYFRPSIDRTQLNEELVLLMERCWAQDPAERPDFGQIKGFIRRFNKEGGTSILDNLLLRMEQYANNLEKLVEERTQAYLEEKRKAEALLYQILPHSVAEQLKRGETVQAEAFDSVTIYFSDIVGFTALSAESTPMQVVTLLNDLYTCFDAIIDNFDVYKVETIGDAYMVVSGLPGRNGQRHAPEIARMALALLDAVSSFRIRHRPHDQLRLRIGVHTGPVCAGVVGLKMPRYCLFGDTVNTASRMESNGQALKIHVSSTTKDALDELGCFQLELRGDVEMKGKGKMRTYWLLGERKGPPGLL
Summary of the method: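 cGMP-sensor HEK293/hNpr2 cells; 2% GloSensor reagent 2 h RT; compounds 30 min; baseline luminescence read; 1 nM hNppC agonist 20 min RT; final luminescence read by CCD camera. Antagonism = reduced post-agonist signal.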

[4] = NS1 protein of Zika virus - qHTS assay to identify small molecule inhibitors in human HEK 293 cells (AID 1347053); note: series mostly up to about 46 µM; nearly all actives have a fitted effect of over 55% in size
Summary of the method: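 HEK 293; 20 h pre-culture, 37 C/5% CO2; cpd 1 h pre-infection; ZIKV MR766, MOI = 0.5, 24 h, 37 C; TR-FRET NS1 readout (two anti-NS1 Abs); norm. to no-virus vs infected.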

[5] = biological target: T1, Tyrosine-protein phosphatase non-receptor type substrate 1 (Homo sapiens) + Leukocyte surface antigen CD47 (Homo sapiens) (UniProt P78324+Q08722); assay: CD47-SIRPalpha protein protein interaction - LANCE assay qHTS validation (AID 1347057; active = well fitted curve in the direction sought with a large enough effect in the signal ratio, with a control signal flat, not every such curve was filed as active; the % refers to the signal ratio; note: series mostly up to about 38 µM)
T1 sequence (P78324 whole entry, looked up): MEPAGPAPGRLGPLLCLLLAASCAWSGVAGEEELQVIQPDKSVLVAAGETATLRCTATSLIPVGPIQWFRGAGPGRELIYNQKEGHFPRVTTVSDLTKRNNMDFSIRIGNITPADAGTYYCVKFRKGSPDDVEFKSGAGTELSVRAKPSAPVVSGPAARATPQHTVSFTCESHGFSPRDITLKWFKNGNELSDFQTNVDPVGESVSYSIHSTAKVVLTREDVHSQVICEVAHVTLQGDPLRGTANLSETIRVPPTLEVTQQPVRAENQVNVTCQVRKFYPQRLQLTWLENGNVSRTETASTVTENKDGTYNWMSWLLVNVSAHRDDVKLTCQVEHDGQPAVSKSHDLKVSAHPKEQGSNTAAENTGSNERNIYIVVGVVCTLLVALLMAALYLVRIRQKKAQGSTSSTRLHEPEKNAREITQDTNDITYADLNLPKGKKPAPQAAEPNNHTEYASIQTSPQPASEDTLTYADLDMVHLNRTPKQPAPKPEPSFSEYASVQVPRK
T1 sequence (Q08722 whole entry, looked up): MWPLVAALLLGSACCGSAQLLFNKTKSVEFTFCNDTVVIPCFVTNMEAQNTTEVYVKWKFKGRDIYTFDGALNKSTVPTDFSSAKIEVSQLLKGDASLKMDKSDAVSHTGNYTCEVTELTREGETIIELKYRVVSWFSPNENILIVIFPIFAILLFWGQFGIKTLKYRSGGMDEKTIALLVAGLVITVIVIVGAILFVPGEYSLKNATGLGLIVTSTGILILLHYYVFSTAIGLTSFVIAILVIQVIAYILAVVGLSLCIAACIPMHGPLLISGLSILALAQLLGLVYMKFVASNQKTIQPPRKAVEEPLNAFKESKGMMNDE
Summary of the method: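 First, His-tagged CD47 and Eu-labelled anti-His antibody met the compound for 30 min; next, site-specifically biotinylated SIRPalpha was added for 30 min; finally streptavidin-APC was added before reading the TR-FRET ratio.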

[6] = biological target: T1, Tyrosine-protein phosphatase non-receptor type substrate 1 (Homo sapiens) + Leukocyte surface antigen CD47 (Homo sapiens); assay: CD47-SIRPalpha protein protein interaction - HTRF assay qHTS validation (AID 1347058; active = well fitted curve in the direction sought with a large enough effect in the signal ratio, not every such curve was filed as active; the % refers to the signal ratio; note: series mostly up to about 38 µM)
Summary of the method: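 TR-FRET read (Ch1/Ch2 ratio) of soluble extracellular CD47 and Avi-biotinylated SIRPalpha domains in PBS pH 7.4 with 0.05% IGEPAL; 7-point compound titration. Sequential 30 min room-temperature steps; non-biotinylated SIRPalpha as control inhibitor.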

[7] = biological target: T1, Tyrosine-protein phosphatase non-receptor type substrate 1 (Homo sapiens) + Leukocyte surface antigen CD47 (Homo sapiens); assay: CD47-SIRPalpha protein protein interaction - Alpha assay qHTS validation (AID 1347059);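 note: bead proximity luminescence from CD47 binding SIRPalpha after compound preincubation with SIRPalpha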
Summary of the method: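 Soluble extracellular domains: Avi-tag biotinylated SIRPalpha (25 nM) preincubated 30 min RT with compound, then 6His-CD47 (12.5 nM) 30 min; Ni-NTA acceptor and streptavidin donor beads (10 ug/mL) 30 min, AlphaScreen read. PBS pH 7.4, 0.05% IGEPAL.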

[8] = biological target: Parathyroid hormone/parathyroid hormone-related peptide receptor (Homo sapiens) (UniProt Q03431); assay: qHTS for PTHR1 Agonists: Optimization Screen against the NCGC LOPAC library (AID 1347079);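 note: GloSensor cAMP luminescence in HEK-293 GP2 cells expressing human PTHR1 with IBMX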
Sequence of Parathyroid hormone/parathyroid hormone-related peptide receptor (Homo sapiens) (Q03431 whole entry, looked up): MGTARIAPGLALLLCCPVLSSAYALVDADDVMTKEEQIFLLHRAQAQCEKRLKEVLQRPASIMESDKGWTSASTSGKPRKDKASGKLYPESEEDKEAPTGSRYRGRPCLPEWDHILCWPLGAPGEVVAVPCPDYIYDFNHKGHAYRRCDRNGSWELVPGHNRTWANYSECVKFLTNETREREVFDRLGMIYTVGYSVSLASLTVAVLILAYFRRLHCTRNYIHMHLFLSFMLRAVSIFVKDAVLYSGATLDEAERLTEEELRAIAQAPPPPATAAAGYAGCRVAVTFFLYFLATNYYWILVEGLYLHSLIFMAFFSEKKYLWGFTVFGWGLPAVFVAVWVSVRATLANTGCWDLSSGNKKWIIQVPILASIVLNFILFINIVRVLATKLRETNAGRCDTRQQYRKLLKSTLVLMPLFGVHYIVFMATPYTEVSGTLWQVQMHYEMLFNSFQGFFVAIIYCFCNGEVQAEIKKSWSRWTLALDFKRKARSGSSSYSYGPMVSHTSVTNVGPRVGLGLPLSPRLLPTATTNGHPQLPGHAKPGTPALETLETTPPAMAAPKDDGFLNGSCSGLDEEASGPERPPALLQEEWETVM
Summary of the method: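 Agonist readout: GloSensor cAMP luminescence, read after 15 min at room temperature. HEK-293-derived GP2 line carries PTHR1; compounds tested as a titration for 1 hr at 37C in presence of IBMX. M-PTH (1-15) served as control.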

[9] = qHTS assay to identify small molecule inhibitors of chordoma cells - UCH-1 (AID 1259355); note: nearly all actives have a fitted effect of over 55% in size
Summary of the method: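 Luminescent ATP read-out (CellTiter-Glo, 30min at room temperature) measured viability of UCH-1 cells exposed for 48hr to test drugs at 15 concentrations, co-dosed with a five-agent combination of auranofin, camptothecin, doxorubicin, rubitecan and topotecan.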

[10] = qHTS of pediatric cancer cell lines to identify multiple opportunities for drug repurposing: Primary screen for TC32 cells (AID 1347089); note: nearly all actives have a fitted effect of over 60% in size
Summary of the method: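 A viability screen of TC32 cells was run over 48 h, with primary MIPE doses spanning 0.78 nM–46 µM and NPC doses 0.59 nM–46 µM. ATP luminescence (CellTiter-Glo) served as the read-out.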

[11] = qHTS of pediatric cancer cell lines to identify multiple opportunities for drug repurposing: Primary screen for DAOY cells (AID 1347090); note: series mostly up to about 46 µM; nearly all actives have a fitted effect of over 55% in size
Summary of the method: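 Eight- or eleven-point concentration series, 48 h treatment at 37 degrees C in growth media; readout CellTiter-Glo luminescence. Potency and efficacy were taken from the concentration-response curves.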

[12] = P-glycoprotein substrates identified in KB-8-5-11 adenocarcinoma cell line, qHTS therapeutic library screen (AID 1346987); note: series mostly up to about 44 µM; nearly all actives have a fitted effect of over 65% in size
Summary of the method: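 Steps: plate 500 KB-8-5-11 cells/well in DMEM + 10% FCS (colchicine removed); pin compounds in dose-response; incubate 72 h, 37 degree C, 5% CO2; add CellTiter-Glo, 5 min; read luminescence.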

Measured: Potency

CN1[C@@H](CC(=O)c2ccccc2)CCC[C@H]1C[C@H](O)c1ccccc1
inactive: [1] | [2] | [3] | [4] | [5] | [6] | [7] | [8]

Clc1ccccc1-c1nc(-c2ccncc2)no1
inactive: [1] | [9] | [2] | [10] | [11]

Cc1ccc(O)c(-n2nc3ccccc3n2)c1
inactive: [1] | [9] | [2] | [12] | [10] | [11]

O=c1[nH]c2ccccc2n1CCCN1CCN(C(c2ccccc2)c2ccccc2)CC1
inactive: [1] | [9] | [2] | [4] | [10] | [11]

O=C(Nc1ccc2c(c1)CCN(Cc1ncn[nH]1)C2)c1ccccc1-c1ccc(C(F)(F)F)cc1
inactive: [1] | [12] | [4] | [5] | [6] | [7]

CO/N=C(\C(=O)N[C@@H]1C(=O)N2C(C(=O)O)=C(COC(C)=O)CS[C@H]12)c1csc(N)n1 (stereo in doubt)
inactive: [1] | [9] | [2] | [12]

Cc1ccc(O)c(N=Nc2ccccc2)n1
active: [1] 0.891 µM | [3] 10.4 µM
inactive: [5] | [8]

CN[C@H](CC(C)C)C(=O)N[C@H]1C(=O)N[C@@H](CC(N)=O)C(=O)N[C@H]2C(=O)N[C@H]3C(=O)N[C@H](C(=O)N[C@H](C(=O)O)c4cc(O)cc(O)c4-c4cc3ccc4O)[C@H](O)c3ccc(c(Cl)c3)Oc3cc2cc(c3O[C@@H]2O[C@H](CO)[C@@H](O)[C@H](O)[C@H]2O[C@H]2C[C@](C)(N)[C@H](O)[C@H](C)O2)Oc2ccc(cc2Cl)[C@H]1O
inactive: [1] | [4] | [5] | [6] | [7]

O=C(CCSCc1ccco1)NNC(=O)N1Cc2ccccc2Oc2ccc(Cl)cc21
inactive: [1] | [4] | [5] | [6] | [7]

CCCCCCCCCCCCCCCCCCN(CCCCCCCCCCCCCCCCCC)CCCN(CCO)CCO
inactive: [1] | [4] | [5] | [6] | [7]

COC1=C(OC)C(=O)c2ccccc2C1=O
inactive: [1] | [3] | [4] | [5] | [7] | [8]

O=C(c1cc(O)c(O)c([N+](=O)[O-])c1)c1ccccc1F
inactive: [1] | [3] | [4] | [5] | [7] | [8]

Fc1ccc2[nH]c(CN3CCN(c4ccccn4)CC3)cc2c1
inactive: [1] | [4] | [5] | [6] | [7]

COCCOc1cc2nc[nH]c(=O)c2cc1OCCOC
inactive: [1] | [4] | [5] | [6] | [7]

Nc1ccn([C@@H]2O[C@H](CO)[C@@H](O)[C@@H]2O)c(=O)n1
inactive: [1] | [4]

CCCC(CCC)C(=O)OC1CC2CCC(C1)[N+]2(C)C (stereo not drawn)
inactive: [1] | [4] | [5] | [6] | [7]
